# Test results taken from PubChem BioAssay (NCI).
# About 83,000 compounds went through this panel and 20% of them were active in at least one assay; those are over-represented in the sample as a whole.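 Single-concentration screen, 48 h exposure, 96-well plates. Endpoint: percent growth. Below 10 = active.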 Values without a mark were called inactive. Active and inactive are the calls of the source.
# System: M14 melanoma
# Assay: NCI-60 one-dose screen, 48 h (100 = growth as untreated, 0 = no growth, -100 = all killed)
# Details: 10 µM unless noted
row,Structure (SMILES),growth
1,CN1CCC(COc2cnc(-c3cccc(Cn4nc(-c5cccc(C#N)c5)ccc4=O)c3)nc2)CC1,39%
2,COc1cc(OC)c(/C=C/S(=O)(=O)Cc2ccc(OC)c(NCC(=O)O)c2)c(OC)c1,12.6%
3,O=C(NOC[C@H](O)CO)c1ccc(F)c(F)c1Nc1ccc(I)cc1F,3.66% (active)
4,C=CCN1C(=O)c2cccc3c(-c4ccc5c(c4)ncn5C4CCCCC4)ccc(c23)C1=O,50%
5,Cc1cc(O)cc(-c2c(-c3ccnc(-c4cccnc4)c3)cnn2C)c1,66%
6,O=[N+]([O-])c1cc(Br)cc2c1[nH]c1ccc(Br)cc12,70.5%
7,COc1cc2ncnc(Oc3cccc(NC(=O)Nc4cc(C(C)(C)C(F)(F)F)on4)c3)c2cc1OC,-2.42% (active)
8,CCNC(=O)Nc1nc2ccc(Oc3ccnc(C(=O)NC)c3)cc2s1,40.7%
9,COc1cccc2cc(-c3nc(C4CCC(C(=O)O)CC4)n4ncnc(N)c34)[nH]c12 (stereo not drawn),4.34% (active)
10,CN1CCN(c2nc(C3=C(c4c[nH]c5ccccc45)C(=O)NC3=O)c3ccccc3n2)CC1,12.2%
11,Cc1cc2c(F)c(Oc3ncnn4cc(OC[C@@H](C)OC(=O)[C@H](C)N)c(C)c34)ccc2[nH]1,16.3%
12,S=C(NCc1ccc2c(c1)OCO2)N1CCN(c2ncnc3c2oc2ccccc23)CC1,35.2%
13,C=C1CC[C@@H]2[C@](C)(COC(C)=O)[C@H](OC(C)=O)CC[C@@]2(C)[C@@H]1C/C=C1/C(=O)OC[C@H]1OC(C)=O,35.4%
14,C=CC(=O)Nc1cc(Nc2nccc(-c3cn(C)c4ccccc34)n2)c(OC)cc1N(C)CCN(C)C,-79.4% (active)
15,C/C=C/C=N/NC(=S)Nc1ccccc1,96.5%
16,CN1CC[C@H](c2c(O)cc(O)c3c(=O)cc(-c4ccccc4Cl)oc23)[C@H](O)C1,-50.1% (active)
17,CCc1nc(C(N)=O)c(Nc2ccc(N3CCC(N4CCN(C)CC4)CC3)c(OC)c2)nc1NC1CCOCC1,15.2%
18,C=CC(=O)N1CCC[C@H](n2c(=O)n(-c3ccc(Oc4ccccc4)cc3)c3c(N)ncnc32)C1,84.1%
19,COCCN1CCN(Cc2ccc(-c3n[nH]c4c3C(=O)c3c(NC(=O)NN5CCOCC5)cccc3-4)cc2)CC1,-52.6% (active)

row,Structure (SMILES),growth
1,CC(C)(C)c1ccc(Cn2cc(CSc3nc4ccccc4s3)nn2)cc1,97%
2,COc1ccc(-c2ccc3c(N4CCOC[C@@H]4C)nc(N4CCOC[C@@H]4C)nc3n2)cc1CO,6.2% (active)
3,COc1cc(N2CCC(N3CCN(C)CC3)CC2)ccc1Nc1ncnc(Nc2ccccc2S(=O)(=O)C(C)C)n1,93.3%
4,COc1cccc(NC(=O)Nc2ccc(Nc3ncnc4sc5c(c34)CCN(C(=O)CCl)C5)cc2)c1,101%
5,O=C(Nc1cnn2ccc(N3CCC[C@@H]3c3cc(F)ccc3F)nc12)N1CC[C@H](O)C1,81.5%
6,CC(=O)NCC(=O)N1[C@@H]2CC[C@H]1c1ccc(Nc3ncc(C(F)(F)F)c(NC4CCC4)n3)cc12,26.9% [2.5 µM]
7,CO[C@@H](C)Cn1c(=O)n(C)c2cnc3ccc(-c4cncc(C(C)(C)O)c4)cc3c21,3.8% (active)
8,C[C@@H](Oc1cc(C(=O)Nc2ccc(C(=O)N3CCN(C)CC3)cc2)nnc1N)c1c(Cl)ccc(F)c1Cl,76.9%
9,COc1ccc(-c2cnc(-c3ccc(Cl)cc3)[nH]2)cc1OC,115%
10,CC(C)(C)c1nc(-c2cccc(NS(=O)(=O)c3c(F)cccc3F)c2F)c(-c2ccnc(N)n2)s1,32%
11,CCN(CC)c1cc2oc3cc(N)cc(=N)c-3nc2cc1C,25.5%
12,COC(=O)Nc1nc2ccc(C(=O)c3ccc(N(C)C4COC4)cc3)cc2[nH]1,3.69% (active)
13,CNC(=O)c1cc(COc2nnc(Nc3ccc(Cl)cc3)c3ccoc23)ccn1,78.9%
14,CCN(CCCOc1ccc2c(Nc3cc(CC(=O)Nc4cccc(F)c4)[nH]n3)ncnc2c1)CCOP(=O)(O)O,45.1%
15,COc1cc2nccc(Oc3ccc(NC(=O)Nc4cc(C)on4)c(Cl)c3)c2cc1OC,7.27% (active)
16,CNC(=O)c1cc(Oc2cccc3nc(Nc4ccc(Cl)c(F)c4)ccc23)ccn1,80.2%
17,Cc1nc(NC(=O)N2CCC[C@H]2C(N)=O)sc1-c1ccnc(C(C)(C)C(F)(F)F)c1,41.4%
18,COc1ccc(Nc2ncccc2NC(=O)c2cn(Cc3cccc(Oc4ccccc4)c3)nn2)cc1,95.9%
19,CS(=O)(=O)CCNCc1ccc(-c2ccc3ncnc(Nc4ccc(OCc5cccc(F)c5)c(Cl)c4)c3c2)o1,-64.5% (active)
